Among all 48,000 compounds or so, about 13,000 (27%) showed an effect of 50% or more. The list shows a part of the results.
Test system: Wolbachia pipientis
Assay: Anti-Wolbachia Cell-Based Screen
Type: functional
Parameters: scale not given: in the data most compounds retested in dose-response had high values
Conditions: 5 µM

| SMILES | Percent Effect [%] |
| --- | --- |
| O=S(=O)(C/C=C/c1ccccc1)Cc1nc(C2CC2)no1 | 14.62 |
| COc1ccc(C(C)NCCC(N)=O)cc1F (stereo not given) | 53.8 |
| Cc1ccc(NC2CCN(C(=O)COc3ccccc3)CC2)nn1 | 80.33 |
| O=C(NC[C@H]1COCc2nc3cc(F)ccc3n21)c1cccnc1 | -2.363 |
| CC(c1ccco1)n1cc(-c2cc(CN3CCCC3)cs2)nn1 (stereo not given) | 21.85 |
| Cc1ccc(CN2CCc3[nH]nc(C(=O)N4CCN(C)CC4)c3C2)o1.O=C(O)C(F)(F)F.O=C(O)C(F)(F)F.O=C(O)C(F)(F)F | -23.43 |
| Cc1ccc2nc3n(c2c1)[C@@H](CNCc1nccs1)COC3 | -1.407 |
| CCOCc1nnc2n1CCN(Cc1c(C)noc1C)CC2.O=C(O)C(F)(F)F | -27.85 |
| Cc1nc(CC(=O)N2CCCCC2c2ccn3ccnc3n2)cs1 (stereo not given) | -8.343 |
| c1cnc(-c2nc(CN3CCC(c4ccn[nH]4)CC3)cs2)nc1 | -2.472 |
| N#CCCN(CCC#N)C(=O)c1ccc(OCC2CC2)cc1 | 8.167 |
| Cc1cccc(=O)n1CCC(=O)N(C)Cc1cccc2ncccc12 | -4.376 |
| Brc1csc(CNCc2nnc3n2CCC3)c1 | -6.201 |
| Cl.Cl.NCC(=O)N1CCCC(c2ccnc(Nc3cnccn3)n2)C1 (stereo not given) | 138.9 |
| CCc1nnc(CNC(=O)c2cc3c(nc2OC)CCC3)s1 | 18.91 |
| CN(C)CCOCc1nnc2n1CCN(Cc1ccco1)CC2.O=C(O)C(F)(F)F.O=C(O)C(F)(F)F | 99.11 |
| O=C(CCc1cccc(F)c1F)N1CCCC(n2cncn2)C1 (stereo not given) | 102.1 |
| CCn1nc2c(cc1=O)CN(Cc1nc(N)c3ccccc3n1)CC2 | 12.33 |
| O=C(NCc1cccnc1)c1nc2c(s1)CCCN2C(=O)C1CC1.O=C(O)C(F)(F)F | 105.9 |
| O=C(CCc1ccncc1)NCCOc1ncc(Cl)cc1Cl | -8.284 |
| COCc1c(Cl)cccc1NC(=O)NCc1cccc(N(C)C)n1 | 23.29 |
| Cc1cc(C)n(CC2CCCN2Cc2ccc(F)cc2C#N)n1 (stereo not given) | -16.28 |
| COc1cc(NC(=O)c2ccccc2F)c(C(=O)N(C)C)cc1OC | -7.835 |
| CCc1ncc(C(=O)N2CCCC(c3nccn3CCOC)C2)cn1 (stereo not given) | -9.089 |

| SMILES | Percent Effect [%] |
| --- | --- |
| c1ccc(CN2CCN(Cc3cscn3)CC2)cc1 | 8.549 |
| CC(CCn1cccn1)N1CCC(n2cc(C(C)(C)N)nn2)CC1 (stereo not given) | -1.676 |
| Cc1cc(C)cc(C(=O)NCCCNc2ncccn2)c1 | -23.32 |
| Cc1ccc(CN2CCC3(CCCN(S(C)(=O)=O)C3)C2)o1 (stereo not given) | -14.58 |
| CCn1cc(NC(=O)C2CCN(Cc3noc(C4CC4)n3)CC2)cn1 | 113.1 |
| CN(Cc1ccc(F)cc1F)CC(C)(CO)CO | -8.016 |
| O=C(NCC1CCCO1)c1nc2c(s1)CCCN2Cc1ccccc1 (stereo not given) | 98.1 |
| Cc1csc(CNC(=O)Nc2ccc3c(c2)OCO3)n1 | 95.91 |
| Cc1cc(NC(=O)N2CCC[C@@H]2CO)nn1-c1cccc(Cl)c1 | -10.34 |
| COc1cc(C(C#N)NC(=O)CC2=CCCCC2)cc(OC)c1OC (stereo not given) | -9.8 |
| Cc1nc(CN(C)S(=O)(=O)c2ccccc2C(F)(F)F)no1 | 2.399 |
| Nc1nc2c(c(NC(=O)Nc3ccc(Cl)c(Cl)c3)n1)CCCC2 | 4.347 |
| CC(=O)c1ccc(N2CCN(C(=O)NCc3cc[nH]n3)CC2)cc1 | 106.6 |
| CSCCC(Nc1nc(C)cc(C)n1)C(=O)NC(C)(C)CO (stereo not given) | 99.02 |
| COc1ccc(-n2ncc(C(C)NCc3cnc(SC)nc3)c2C)cc1 (stereo not given) | 30.41 |
| O=C(NCCc1coc(-c2ccc(F)cc2)n1)NC1CCC(O)CC1 (stereo not given) | 2.186 |
| Fc1ccc(CN2CCO[C@H]3[C@H](OCC4CC4)CC[C@@H]32)cc1.O=C(O)C(F)(F)F | 2.778 |
| Cc1nn(C)c(Cl)c1C1CCCN1CC(=O)NCc1ccccn1 (stereo not given) | -3.313 |
| O=C1CC(c2cccc(O)c2)c2sc(C(=O)O)c(-c3ccccc3)c2N1 (stereo not given) | 10.05 |
| NC(=O)CN1C(=O)CO[C@H]2CN(Cc3ccc(F)c(F)c3)C[C@H]21 | 0.7627 |
| Cc1nc(C)n(CC2CN(Cc3cc(C#N)ccc3F)CCO2)n1 (stereo not given) | 105.5 |
| O=C1[C@H]2CN(c3cnccn3)C[C@H]2CN1CC1CC1 | -18.33 |
| Cc1cc(F)ccc1CN1CCC(O)(CN2CCCCC2)C1 (stereo not given) | -5.371 |
| CC(C)C(=O)N1CC[C@H]2N(C)CC[C@@]2(C(=O)Nc2ccccc2)CC1 | 108.6 |

| SMILES | Percent Effect [%] |
| --- | --- |
| COc1ccc(F)c(-c2cc(O)nc(N)n2)c1 | -16.24 |
| O=C1CC2(CCN(c3nncs3)C2)CN1c1cccc(F)c1 (stereo not given) | 96.11 |
| CN1CCCC(N2CCN(c3cc(C(F)(F)F)ccn3)CC2)C1 (stereo not given) | -11.03 |
| COCCNS(=O)(=O)c1ccc2c(c1)CCN(C(=O)c1cncn1C)C2 | -12.86 |
| CCC(C)N(Cc1cccnc1)C(=O)CCSC (stereo not given) | -1.177 |
| CCc1nnc2n1CCN(CC(=O)Nc1cc(C)on1)C2 | -12.71 |
| Cc1ccccc1-c1cc(NC(=O)NC2CCC(O)CC2)n(CCO)n1 (stereo not given) | -35.4 |
| CCn1cnnc1CNC(=O)N(C)Cc1c(F)cccc1Cl | -9.877 |
| O=C(CSc1ccccn1)N1C[C@H]2CC[C@@H]1CN(Cc1cscn1)C2 | 3.579 |
| Cc1ccc(-c2cnnc(NCC3CCOCC3)n2)o1 | -4.072 |
| Cn1cc(CC2CCN(C(=O)NCCCc3ccc(O)cc3)C2)cn1 (stereo not given) | 109.7 |
| CC(C)c1noc(CCC(=O)N2CCCC(n3ccnc3)C2)n1 (stereo not given) | 13.44 |
| Cc1nc(CN(C)CC2CCCN2c2cccnn2)nc2ccccc12 (stereo not given) | 6.947 |
| CC1CN(C)CCN1C(=O)c1ccc(-n2cnnc2)cc1 (stereo not given) | -8.678 |
| Cn1c(C2CC2)nc2c1CCN(CCS(=O)(=O)c1ccccc1)C2 | -2.763 |
| Cl.O=C(NCC(F)F)c1cnc(C2CCCN2)cn1 (stereo not given) | 98.86 |
| O=C(NCCn1cccc1)C1CCCOC1 (stereo not given) | 1.95 |
| COCC(O)CNC(=O)Nc1c(F)cc(F)cc1-c1ccccc1 (stereo not given) | 147.7 |
| NC(=O)c1csc(N2C[C@@H](CN3CCCCC3)[C@@H](CO)C2)n1 | 104.1 |
| CS(=O)(=O)N1CC2(CCN(C3CCCCC3)C2)Cc2ccccc21 (stereo not given) | 120 |
| O=C(c1ccoc1)N1CCC2(CC1)C(=O)Nc1ccccc12 | 5.078 |
| CNS(=O)(=O)CCn1cc(-c2ccc(NC(C)=O)cc2)nn1 | -17.97 |
| CCN(CC)C(C(=O)Nc1ccc2c(c1)CCC(=O)N2)c1ccccc1 (stereo not given) | -21.99 |
| Cc1ccoc1C(=O)NCC(c1ccccc1Cl)N1CCOCC1 (stereo not given) | -4.275 |

| SMILES | Percent Effect [%] |
| --- | --- |
| COC(=O)CNC(=O)CCCn1cnc2ccccc2c1=O | 126.5 |
| O=C(Cc1ccccc1)N1CC(=O)N(Cc2ccco2)CC(O)C1 (stereo not given) | 119.5 |
| CCn1cnnc1CNC(=O)N1CCN(c2cccc(OC)c2)CC1 | 2.392 |
| O=C(NC1CCS(=O)(=O)C1)c1ccccc1SCc1cscn1 (stereo not given) | -4.386 |
| CC(C1CC1)n1nccc1NC(=O)CN(C)C(=O)OC(C)(C)C (stereo not given) | 1.565 |
| Clc1ccccc1-c1nc(CNCCn2cccn2)cs1 | -5.873 |
| O=C(NCN1CCc2ccccc2C1)c1cnccn1 | -0.1611 |
| CCN(CC)CCNC(=O)CCc1c(C)nn(-c2ccccc2Br)c1C | 111.1 |
| CNC(=O)[C@@]12CCO[C@@H]1CCN(S(=O)(=O)c1ccccc1)C2 | -56.29 |
| COCc1cn([C@@H]2c3ccccc3C3(CCNCC3)[C@H]2O)nn1 | -6.385 |
| COc1ccc2c(c1)CCCN(C(C)C(=O)NC(N)=O)C2 (stereo not given) | -1.078 |
| O=C(CCCc1ccccn1)N1CCCC1c1noc(C2CC2)n1 (stereo not given) | 105.7 |
| CN(C)C1COC2(CCN(C(=O)c3cccnc3)CC2)C1 (stereo not given) | -11.3 |
| CC1CN(CC(=O)N2CCCC2)CCN1c1ccc2nncn2n1 (stereo not given) | -2.378 |
| Cn1ccc(CN2CCC3(CCCN3CC3CC3)CC2)n1.O=C(O)C(F)(F)F.O=C(O)C(F)(F)F | 89.46 |
| Cn1ncnc1-c1ccnc(N2CCC(C(O)c3cccs3)CC2)n1 (stereo not given) | -11.63 |
| NC(=O)NC(=O)Cn1ccc2sccc2c1=O | -7.139 |
| NC(=O)Cn1ccnc1C1CCCN(Cc2nc3ccccc3s2)C1 (stereo not given) | 1.02 |
| O=C(c1cc2cccc(F)c2[nH]1)N1C[C@@H](O)[C@H](N2CCOCC2)C1 | 110.4 |
| c1cnnc(N2CCCC2CNCc2cnc(N3CCCC3)nc2)c1 (stereo not given) | -1.846 |
| COc1ccc(C(=O)NC[C@H]2COCc3nc4cc(C)ccc4n32)cc1 | -9.863 |
| O=C(c1csc(-c2cnccn2)n1)N1CCCC1Cn1cccn1 (stereo not given) | 125.1 |
| CCOC1CCN(C(=O)NCc2ccc(CN3CCOCC3)cc2)CC1 | -24.74 |
